Inconclusive results are not listed. Activity calls are given as the source filed them. Unless noted, calls follow the shape of the dose curve; as a rule, active = well fitted curve in the direction sought with a large enough effect in the repeat runs; inconclusive = weak or mixed curves; inactive = no such curve, though single readings can be large; an effect the other way counts as inactive or inconclusive.
Columns and labels:
[1] = biological target: Estrogen receptor (Homo sapiens) (UniProt P03372); experiment: qHTS assay to identify small molecule agonists of the estrogen receptor alpha (ER-alpha) signaling pathway in the presence of an antagonist (AID 1259383; calls by dose curve; also: nearly all actives have a fitted effect of over 15% in size; also: potency is read from the fitted curve at half-maximal effect; as to activation: top concentration of the series differs between compounds)
How it was run: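 ER-alpha agonism measured under antagonist challenge: 10.0nM ICI-182,780 (final) plus compound, 15 concentrations, 22hr, VM7Luc4E2 ERE-luciferase cells. Read by luminescence.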

[2] = qHTS assay to identify small molecule agonists or antagonists of the thyroid stimulating hormone receptor (TSHR) signaling pathway - wild type cell line counter screen (AID 1259384; calls by dose curve)
How it was run: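 Wild-type HEK293 cells were plated 18 h at 37 C/5% CO2, pin-dosed with compound plus Ro20-1724 medium, held 30 min at room temperature, then given cAMP-d2 and anti-cAMP-cryptate; fluorescence was read after 1 h. Fifteen concentrations, triplicate.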

[3] = biological target: Thyrotropin receptor (Homo sapiens) (UniProt P16473); experiment: qHTS assay to identify small molecule antagonists of the thyroid stimulating hormone receptor (TSHR) signaling pathway (AID 1259385; calls by dose curve; also: nearly all actives have a fitted effect of over 20% in size)
How it was run: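 TSHR-HEK293 cells were plated and held 18 h at 37C/5% CO2, then given compound plus Ro20-1724 and stimulated with TSH at 1.5 ng/mL final. After 30 min at room temperature, cAMP was detected with cAMP-d2/anti-cAMP-cryptate (1 h) by fluorescence.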

[4] = qHTS assay to identify small molecule agonists of the estrogen receptor alpha (ER-alpha) signaling pathway in the presence of an antagonist - cell viability counter screen (AID 1259386);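 also: series mostly up to about 92 µM; cells exposed to compounds for 22 h at 37 °C before the viability read; nearly all actives have a fitted effect of over 30% in size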
How it was run: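 Steps: 5-day stripped-FBS culture; seed and incubate 24hr; add ICI-182,780 (10.0nM final); pin 15-point compound titration; incubate 22hr at 37C; add CellTiter-Fluor at 21hr; read fluorescence.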

[5] = biological target: Progesterone receptor (Homo sapiens) (UniProt P06401); experiment: qHTS assay to identify small molecule agonists of the progesterone receptor (PR) signaling pathway (AID 1346784; calls by dose curve; also: nearly all actives have a fitted effect of over 30% in size)
How it was run: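 Using charcoal-stripped serum (2%) to limit endogenous steroids, PR-UAS-bla HEK 293T cells received compounds for 16 hr at 37C after 6 hr plating; beta-lactamase FRET fluorescence was recorded following 2 hr substrate loading at room temperature.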

[6] = qHTS assay to identify small molecule antagonists of the progesterone receptor (PR) signaling pathway - cell viability counter screen (AID 1346798); also: series mostly up to about 92 µM; nearly all actives have a fitted effect of over 50% in size
How it was run: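 ATP content as viability readout: CellTiter-Glo luminescence, 30 min room temperature, in PR-UAS-bla HEK293T cells after 16 hr compound/R5020 treatment at 37C and 5% CO2.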

[7] = qHTS assay to identify small molecule agonists of the progesterone receptor (PR) signaling pathway - cell viability counter screen (AID 1346799; calls by dose curve; also: nearly all actives have a fitted effect of over 45% in size)
How it was run: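 Cytotoxicity in PR-bla HEK293T cells: 16 h compound, 37C; CellTiter-Glo added post-FRET read; luminescence after 30 min RT.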

[8] = qHTS assay to identify small molecule antagonists of the TGF-beta/Smad signaling pathway - cell viability counter screen (AID 1346824); also: nearly all actives have a fitted effect of over 50% in size
How it was run: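 SBE-bla HEK 293T cells were plated overnight at 37 C, then given compounds in DMSO plus TGF-beta1 (added as 0.25 ng/mL solution) for 5 hr. After the bla read, CellTiter-Glo was added to the same wells and luminescence read after 30 min at room temperature.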

[9] = qHTS assay to identify small molecule agonists of the TGF-beta/Smad signaling pathway - cell viability counter screen (AID 1346829); also: top concentration of the series differs between compounds; nearly all actives have a fitted effect of over 45% in size
How it was run: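 After overnight seating at 37 C and 5% CO2, reporter cells got compounds for 5 hr and FRET substrate for 2 hr; cell viability then came from CellTiter-Glo luminescence.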

[10] = qHTS assay to identify small molecule agonists of the TGF-beta/Smad signaling pathway (AID 1346859; active = well fitted activation curve with a large enough effect in the signal ratio in the repeat runs, not every such curve was filed as active; the % refers to the signal ratio; also: series mostly up to about 77 µM)
How it was run: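 Stable Smad binding element-beta-lactamase HEK 293T cells; 5 hr compound exposure at 37 C under 5% CO2; 2 hr room-temperature substrate step; fluorescence excited at 405 nm, collected at 460 nm and 530 nm.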

[11] = biological target: Thyrotropin-releasing hormone receptor (Homo sapiens) (UniProt P34981); experiment: qHTS assay to identify small molecule antagonists of the thyrotropin-releasing hormone receptor (TRHR) signaling pathway (AID 1346877; active = well fitted inhibition curve with a large enough effect in the repeat runs, not every such curve was filed as active; also: series mostly up to about 51 µM)
How it was run: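 Human TRHR in HEK293 cells; inhibition of the intracellular calcium rise triggered by 1 nM TRH was followed by fluorescence over 3 min. Compounds were run at 15 concentrations, three replicates each.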

[12] = biological target: Thyrotropin-releasing hormone receptor (Homo sapiens) (UniProt P34981); experiment: qHTS assay to identify small molecule agonists of the thyrotropin-releasing hormone receptor (TRHR) signaling pathway (AID 1346891; calls by dose curve;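 also: HEK293 cells expressing TRHR with calcium dye readout; series mostly up to about 58 µM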)
How it was run: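 In 1536-format, 1500 TRHR-Hek293 cells per well grew 18 h, took up calcium dye for 2 h at 37 °C, received compound, and were read kinetically; 15-point titrations, triplicates.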

[13] = Human pregnane X receptor (PXR) small molecule agonists, qHTS cell viability counter screen (AID 1346977); also: nearly all actives have a fitted effect of over 50% in size
How it was run: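 Readout is CellTiter-Fluor fluorescence from PXR-Luc HepG2 cells. Plated cells rested 5hr, then were treated with compounds for 24hr at 37C and 5% CO2, with reagent present during the last hour.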

[14] = Caspase-3/7 induction in HepG2 cells by small molecules, qHTS assay (AID 1346978); also: nearly all actives have a fitted effect of over 15% in size
How it was run: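 Wild-type HepG2 cells (2,000/well) were settled 5 h at 37 C, 5% CO2, then exposed to compounds in DMSO for 17 h. Caspase-3/7 activity was read by luminescence 30 min after adding Caspase-Glo 3/7 reagent at room temperature.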

[15] = Caspase-3/7 induction in CHO-K1 cells by small molecules, qHTS cell viability counter screen (AID 1346979); also: nearly all actives have a fitted effect of over 35% in size
How it was run: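 To flag cytotoxic compounds, treated CHO-K1 wild-type cells were given CellTiter-Fluor at 16hr and read fluorescently after 1hr at 37C; the caspase-3/7 luminescence was measured in these same wells.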

[16] = biological target: Nuclear receptor subfamily 1 group I member 2 (Homo sapiens) (UniProt O75469); experiment: Human pregnane X receptor (PXR) small molecule agonists, qHTS assay (AID 1346982); also: nearly all actives have a fitted effect of over 35% in size; also: potency is read from the fitted curve at half-maximal effect
How it was run: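 After plating in 5% charcoal-stripped FBS and a 5 hr rest, PXR-Luc HepG2 cells received compounds in DMSO. Following 24 hr at 37 C, ONE-Glo was added and light output read.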

[17] = Caspase-3/7 induction in CHO-K1 cells by small molecules, qHTS assay (AID 1346980); also: nearly all actives have a fitted effect of over 15% in size
How it was run: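 Wild-type cells were seeded at 1,500 per well and settled 5 hr at 37 C, 5% CO2, then exposed to DMSO-dissolved compounds for 17 hr. Caspase-Glo 3/7 reagent was added, and luminescence was read after 30min at room temperature.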

[18] = Caspase-3/7 induction in HepG2 cells by small molecules, qHTS cell viability counter screen (AID 1346981); also: series mostly up to about 92 µM; nearly all actives have a fitted effect of over 30% in size
How it was run: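 The parent HepG2 line is plated at 2,000 cells per well and rested 5 hr before compound pinning from DMSO stocks. Following a 16-hr treatment at 37 C, a fluorogenic live-cell substrate (CellTiter-Fluor) reports viability after 1 hr.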

[19] = biological target: Nuclear receptor subfamily 1 group I member 2 (Rattus norvegicus) (UniProt Q9R1A7); experiment: Rat pregnane X receptor (rPXR) activation by small molecules, qHTS assay (AID 1346983); settings: rPXR luciferase reporter cells, One-Glo luminescence, 24 h; max activation: active compounds read high; also: nearly all actives have a fitted effect of over 20% in size
How it was run: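 Cell-based rPXR luciferase reporter assay, 2,000 cells per well, rested 5hr at 37 C before compound addition in DMSO, then 24 hr at 37 C. One-Glo reagent was added and luminescence read after 30 min at room temperature.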

[20] = biological target: Progesterone receptor (Homo sapiens) (UniProt P06401); experiment: qHTS assay to identify small molecule antagonists of the progesterone receptor (PR) signaling pathway (AID 1346795; active = well fitted inhibition curve with a large enough effect in the signal ratio in the repeat runs, not every such curve was filed as active; the % refers to the signal ratio)
How it was run: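 Inhibition of R5020-induced (1 nM final) beta-lactamase reporter signal in PR-UAS-bla HEK293T cells was scored by FRET fluorescence after overnight (16 hr) compound treatment.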
% is scaled to controls: 0 for no effect and ±100 for the full control effect.

Sequence of Nuclear receptor subfamily 1 group I member 2 (Homo sapiens) (O75469 whole entry, looked up): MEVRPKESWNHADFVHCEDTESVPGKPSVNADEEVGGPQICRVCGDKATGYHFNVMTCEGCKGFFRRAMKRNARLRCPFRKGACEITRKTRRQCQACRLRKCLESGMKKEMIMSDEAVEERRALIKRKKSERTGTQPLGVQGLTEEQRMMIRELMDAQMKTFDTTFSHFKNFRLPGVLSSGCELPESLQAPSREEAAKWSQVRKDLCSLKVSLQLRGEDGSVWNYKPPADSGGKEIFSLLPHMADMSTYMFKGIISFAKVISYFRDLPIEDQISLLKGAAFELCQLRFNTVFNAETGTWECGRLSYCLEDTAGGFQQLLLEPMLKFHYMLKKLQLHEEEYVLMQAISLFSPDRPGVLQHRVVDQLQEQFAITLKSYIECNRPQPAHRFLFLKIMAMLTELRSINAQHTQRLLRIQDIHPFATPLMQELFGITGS
Sequence of Progesterone receptor (Homo sapiens) (P06401 whole entry, looked up): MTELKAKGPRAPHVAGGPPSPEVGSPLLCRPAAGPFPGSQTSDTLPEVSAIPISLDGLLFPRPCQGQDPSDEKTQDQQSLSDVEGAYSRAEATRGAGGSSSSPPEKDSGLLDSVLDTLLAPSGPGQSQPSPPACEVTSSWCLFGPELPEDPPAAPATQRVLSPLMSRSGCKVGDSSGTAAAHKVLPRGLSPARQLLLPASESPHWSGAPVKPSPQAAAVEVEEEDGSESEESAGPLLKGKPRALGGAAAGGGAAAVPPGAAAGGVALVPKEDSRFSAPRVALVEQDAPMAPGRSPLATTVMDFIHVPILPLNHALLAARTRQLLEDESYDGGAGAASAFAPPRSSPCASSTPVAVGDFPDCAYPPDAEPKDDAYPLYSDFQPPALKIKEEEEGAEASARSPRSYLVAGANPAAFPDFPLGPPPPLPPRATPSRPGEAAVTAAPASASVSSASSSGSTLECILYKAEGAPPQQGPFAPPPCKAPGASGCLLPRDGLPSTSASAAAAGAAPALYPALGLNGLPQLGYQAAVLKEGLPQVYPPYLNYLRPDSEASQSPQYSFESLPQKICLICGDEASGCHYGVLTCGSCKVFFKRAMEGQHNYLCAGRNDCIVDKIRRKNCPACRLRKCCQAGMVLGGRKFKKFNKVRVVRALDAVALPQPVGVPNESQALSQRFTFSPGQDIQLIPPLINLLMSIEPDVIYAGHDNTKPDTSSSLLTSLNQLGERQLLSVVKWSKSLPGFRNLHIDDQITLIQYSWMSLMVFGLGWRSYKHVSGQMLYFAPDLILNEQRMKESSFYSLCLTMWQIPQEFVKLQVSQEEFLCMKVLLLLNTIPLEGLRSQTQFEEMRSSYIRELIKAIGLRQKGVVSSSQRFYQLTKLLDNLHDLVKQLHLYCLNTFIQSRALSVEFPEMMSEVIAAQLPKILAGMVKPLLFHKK
Sequence of Estrogen receptor (Homo sapiens) (P03372 whole entry, looked up): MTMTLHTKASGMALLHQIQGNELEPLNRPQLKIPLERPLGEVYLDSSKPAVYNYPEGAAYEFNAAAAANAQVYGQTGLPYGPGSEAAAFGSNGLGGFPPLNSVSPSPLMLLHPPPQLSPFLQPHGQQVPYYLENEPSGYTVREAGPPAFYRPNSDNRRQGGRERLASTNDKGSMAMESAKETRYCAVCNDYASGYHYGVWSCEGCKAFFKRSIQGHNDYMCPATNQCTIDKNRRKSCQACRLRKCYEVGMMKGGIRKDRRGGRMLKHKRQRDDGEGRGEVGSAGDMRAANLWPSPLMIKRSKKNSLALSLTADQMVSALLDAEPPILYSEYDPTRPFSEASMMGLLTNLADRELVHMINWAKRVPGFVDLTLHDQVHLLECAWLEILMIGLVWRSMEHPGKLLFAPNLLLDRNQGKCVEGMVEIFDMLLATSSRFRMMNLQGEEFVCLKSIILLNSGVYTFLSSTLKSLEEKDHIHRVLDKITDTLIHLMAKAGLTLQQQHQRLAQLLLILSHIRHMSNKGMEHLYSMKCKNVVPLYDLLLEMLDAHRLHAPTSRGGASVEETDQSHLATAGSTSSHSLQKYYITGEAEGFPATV
Sequence of Thyrotropin receptor (Homo sapiens) (P16473 whole entry, looked up): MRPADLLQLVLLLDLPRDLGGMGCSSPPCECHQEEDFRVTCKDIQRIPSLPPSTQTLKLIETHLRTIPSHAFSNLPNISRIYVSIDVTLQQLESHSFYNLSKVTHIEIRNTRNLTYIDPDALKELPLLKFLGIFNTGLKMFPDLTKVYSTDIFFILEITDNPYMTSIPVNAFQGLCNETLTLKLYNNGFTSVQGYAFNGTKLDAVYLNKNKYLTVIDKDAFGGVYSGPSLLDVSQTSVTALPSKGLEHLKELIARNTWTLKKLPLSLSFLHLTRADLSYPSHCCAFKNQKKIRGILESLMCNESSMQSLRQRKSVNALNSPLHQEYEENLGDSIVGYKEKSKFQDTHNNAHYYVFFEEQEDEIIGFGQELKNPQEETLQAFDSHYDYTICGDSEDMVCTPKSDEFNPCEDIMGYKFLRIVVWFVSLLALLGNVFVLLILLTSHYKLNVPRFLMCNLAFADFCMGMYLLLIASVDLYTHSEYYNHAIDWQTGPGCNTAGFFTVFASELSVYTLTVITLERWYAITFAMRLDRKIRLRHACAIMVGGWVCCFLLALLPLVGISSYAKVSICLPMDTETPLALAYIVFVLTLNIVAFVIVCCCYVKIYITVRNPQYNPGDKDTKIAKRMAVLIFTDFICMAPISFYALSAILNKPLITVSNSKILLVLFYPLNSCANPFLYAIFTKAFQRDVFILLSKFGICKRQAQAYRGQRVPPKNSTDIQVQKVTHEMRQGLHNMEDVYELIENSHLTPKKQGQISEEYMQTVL
Sequence of Thyrotropin-releasing hormone receptor (Homo sapiens) (P34981 whole entry, looked up): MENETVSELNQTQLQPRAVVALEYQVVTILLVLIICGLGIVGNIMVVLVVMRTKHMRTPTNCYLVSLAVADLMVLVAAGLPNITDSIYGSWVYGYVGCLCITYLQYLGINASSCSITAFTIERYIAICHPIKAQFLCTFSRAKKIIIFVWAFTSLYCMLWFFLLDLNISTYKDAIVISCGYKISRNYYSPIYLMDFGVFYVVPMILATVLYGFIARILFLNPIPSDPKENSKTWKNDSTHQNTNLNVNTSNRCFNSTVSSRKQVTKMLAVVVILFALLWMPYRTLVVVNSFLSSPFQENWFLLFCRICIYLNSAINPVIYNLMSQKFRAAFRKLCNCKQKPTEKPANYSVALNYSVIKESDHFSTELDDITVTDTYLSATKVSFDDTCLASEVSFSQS
Sequence of Nuclear receptor subfamily 1 group I member 2 (Rattus norvegicus) (Q9R1A7 whole entry, looked up): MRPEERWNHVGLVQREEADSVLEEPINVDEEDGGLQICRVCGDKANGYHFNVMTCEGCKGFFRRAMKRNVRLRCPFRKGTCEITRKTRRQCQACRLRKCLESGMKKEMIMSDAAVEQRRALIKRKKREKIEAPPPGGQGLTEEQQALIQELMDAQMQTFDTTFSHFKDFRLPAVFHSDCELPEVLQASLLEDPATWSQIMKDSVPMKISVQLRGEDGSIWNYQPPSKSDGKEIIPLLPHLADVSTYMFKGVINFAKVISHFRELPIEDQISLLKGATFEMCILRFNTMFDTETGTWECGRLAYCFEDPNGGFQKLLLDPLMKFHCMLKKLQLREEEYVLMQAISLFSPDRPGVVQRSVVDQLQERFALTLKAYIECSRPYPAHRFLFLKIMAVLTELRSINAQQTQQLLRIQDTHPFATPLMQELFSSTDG

CCCCCCCCCCCCCC(=O)OCC
inactive: Potency [1] | outcome [2] | outcome [3] | outcome [4] | Potency [5] | outcome [6] | Potency [7] | outcome [8] | outcome [9] | outcome [10] | outcome [11] | Potency [12] | outcome [13] | outcome [14] | Potency [15] | Potency [16]

c1coc(Cn2cccc2)c1
inactive: Potency [1] | outcome [2] | outcome [3] | outcome [4] | Potency [7] | outcome [8] | outcome [9] | outcome [10] | outcome [11] | Potency [12] | outcome [13] | outcome [14] | Potency [15] | outcome [17] | outcome [18] | Potency [16]

CC(=O)SCC(CC(=O)c1ccc(C)cc1)C(=O)O (stereo unspecified)
inactive: Potency [1] | outcome [2] | outcome [3] | outcome [4] | Potency [5] | Potency [7] | outcome [8] | outcome [10] | outcome [11] | Potency [12] | outcome [13] | outcome [14] | Potency [15] | outcome [17] | outcome [18] | Potency [16]

CCN1CCN(C(=O)N[C@@H](C(=O)N[C@@H]2C(=O)N3C(C(=O)O)=C(CSc4nnnn4C)CS[C@H]23)c2ccc(O)cc2)C(=O)C1=O
inactive: Potency [1] | outcome [2] | outcome [3] | outcome [4] | outcome [6] | Potency [7] | outcome [9] | outcome [10] | outcome [11] | outcome [13] | outcome [14] | Potency [15] | outcome [17] | outcome [18] | Potency [16] | max activation [19] -3.62%

CCNC(=O)C(C)OC(=O)Nc1ccccc1 (stereo unspecified)
inactive: Potency [1] | outcome [2] | outcome [3] | outcome [4] | Potency [5] | Potency [7] | outcome [9] | outcome [10] | outcome [11] | Potency [12] | outcome [13] | outcome [14] | outcome [18] | Potency [16]

CC1=C(O)C(=O)CO1
inactive: Potency [1] | outcome [4] | Potency [5] | Potency [20] | outcome [6] | Potency [7] | outcome [8] | outcome [9] | outcome [10] | outcome [11] | outcome [13] | outcome [14] | Potency [15] | outcome [17] | outcome [18] | Potency [16]

CC(C)c1cc(C(C)C)cc(C(C)C)c1
inactive: Potency [1] | outcome [4] | Potency [5] | Potency [20] | Potency [7] | outcome [8] | outcome [9] | outcome [10] | outcome [11] | Potency [12] | outcome [13] | outcome [14] | Potency [15] | outcome [17] | outcome [18] | Potency [16]

CN(C)CCC[C@@]1(c2ccc(F)cc2)OCc2cc(C#N)ccc21
inactive: Potency [1] | outcome [2] | outcome [4] | Potency [5] | Potency [20] | outcome [8] | outcome [9] | outcome [10] | outcome [11] | Potency [12] | outcome [14] | Potency [15] | outcome [17] | outcome [18] | Potency [16] | max activation [19] -1.39%

C=CCCCCCCCCCCCCCC
inactive: activation [1] -0.0008% [at 19 µM] | cAMP activity change [2] 3.16% [at 18.9 µM] | activity change, negative = cytotoxicity [4] 1.42% [at 19 µM] | activity change, negative = cytotoxicity [6] 6.76% [at 18.9 µM] | activity change, negative = cytotoxicity [7] 11.1% [at 19 µM] | viability change, negative = cytotoxic [8] -0.4% [at 15.8 µM] | activity change, negative = cytotoxicity [9] 9.91% [at 15.8 µM] | activation [10] 0.917% [at 15.8 µM] | activity, negative = inhibition [11] 2.16% [at 10.5 µM] | activity change, negative = cytotoxicity [13] 1.28% [at 19 µM] | caspase activation [14] 1.32% [at 19 µM] | activity change, negative = cytotoxicity [15] 5.54% [at 19 µM] | caspase-3/7 activation [17] 1.16% [at 19 µM] | activity change, negative = cytotoxicity [18] -0.984% [at 19 µM] | activation [16] 1.1% [at 19 µM]

CC(C)(C)c1ccc(C(=O)CCCCl)cc1
active: Potency [1] 7.5 µM | Potency [16] 26.6 µM
inactive: outcome [2] | outcome [4] | Potency [5] | Potency [7] | outcome [9] | outcome [10] | outcome [11] | Potency [12] | outcome [13] | outcome [14] | Potency [15] | outcome [18]

CSC(=O)c1cccc2nnsc12
inactive: Potency [1] | outcome [2] | outcome [4] | Potency [5] | outcome [8] | outcome [9] | outcome [10] | outcome [11] | Potency [12] | outcome [13] | outcome [14] | Potency [15] | outcome [18] | Potency [16]

COC(=O)c1c(C)cc(O)c(C)c1O
active: Potency [16] 61.1 µM
inactive: Potency [1] | outcome [4] | Potency [5] | outcome [6] | outcome [8] | outcome [9] | outcome [10] | outcome [11] | Potency [12] | outcome [13] | outcome [14] | outcome [17] | outcome [18]

O=C(O)COc1ccc2ccccc2c1
inactive: Potency [1] | outcome [4] | Potency [5] | Potency [20] | outcome [6] | Potency [7] | outcome [8] | outcome [9] | outcome [11] | Potency [12] | outcome [13] | outcome [14] | outcome [17] | outcome [18] | Potency [16]

CO/N=C(\C(=O)O)c1csc(NC(=O)CCl)n1
inactive: Potency [1] | outcome [4] | Potency [5] | Potency [20] | Potency [7] | outcome [8] | outcome [9] | outcome [10] | outcome [11] | Potency [12] | outcome [13] | outcome [14] | Potency [15] | outcome [17] | outcome [18] | Potency [16]

Cc1ccccc1OCC(=O)O
inactive: Potency [1] | outcome [4] | Potency [5] | Potency [20] | outcome [6] | Potency [7] | outcome [8] | outcome [9] | outcome [10] | outcome [11] | Potency [12] | outcome [13] | outcome [14] | Potency [15] | outcome [18] | Potency [16]

CCO[Si](CC(C)C)(OCC)OCC
inactive: Potency [1] | outcome [2] | outcome [4] | Potency [5] | Potency [20] | outcome [8] | outcome [9] | outcome [10] | outcome [11] | Potency [12] | outcome [13] | outcome [14] | Potency [15] | outcome [17] | outcome [18]
active: Potency [16] 9.69 µM

Source: PubChem BioAssay (Tox21)
